The values that follow come from PubChem BioAssay (NCI).

Molecules are shown by their SMILES. Compounds without any hit were thinned out: in the full panel of roughly 83,000, 20% have a hit.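 Single-dose data. Exposure time 48 hours. Values below 10 considered active.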 Unmarked numbers belong to inactive results. Active and inactive are the calls of the source.

The test system of the test is KM12 colon. Briefly: NCI-60 one-dose screen, 48 h (100 = growth as untreated, 0 = no growth, -100 = all killed). The following applies: 10 µM unless noted.
With `O=[As](O)(O)c1ccccc1[As](=O)(O)O`, the growth was 105%. With `Clc1ccc(COC(Cn2ccnc2)c2ccc(Cl)cc2Cl)cc1` (stereo not drawn) the figure was 29.1%; with `CN(C)C(=O)Oc1ccccc1`, 110%; with `CC[C@H](C)[C@H](NC(=O)C12C3C4C1C1C2C3C41NC(C)=O)C(=O)N(C)[C@H](C[C@@H](OC(C)=O)c1nc(C(=O)N[C@@H](Cc2ccccc2)C[C@H](C)C(=O)OC)cs1)C(C)C` (stereo partly drawn), 14.8%.

On to `COc1ccc(C(=O)c2sc3nc4c(cc3c2N)N2CCC4CC2)cc1OC`, for which the growth is 97.7%.

With `CCC(CC)CC1(C)CC2(C)CCOC2OO1` (stereo not drawn), the growth is 111%. Take `ClCCN(CCCl)c1ccc(/C=N\N=C\c2ccc(N(CCCl)CCCl)cc2)cc1`: the growth was 30.3%. The result for `CCOC(=O)C(Cc1ccc(N(CCCl)CCCl)cc1)NC(=O)C(CC(C)C)NC(C)=O` (stereo not drawn) reads 71.6%. Take `CNCc1cccnc1`: the growth was 104%. The result for `CCN(CCO)C(Cc1ccccc1)c1ccccc1` (stereo not drawn) reads 99.4%; that for `C=CCc1cc2c(cc1OCC)OCO2`, 104%; that for `N#Cc1c(Br)n(C2OC(CO)C(O)C2O)c2ncnc(N)c12` (stereo not drawn), 34%. The result for `NC(=S)c1cn(C2OC(CO)C(O)C2O)c2ncnc(N)c12` (stereo not drawn) reads -14.9% (active); that for `O=P(N1CC1)(N1CC1)N1CCc2ccccc21`, 113%. With `Oc1ccc2c3c1OC1[C@@H](O)CC[C@@]4(O)[C@@H](C2)N(CC2CCC2)CC[C@]314` (stereo partly drawn) the figure was 104%; with `COC(=O)[C@@]1(O)C[C@H]2O[C@]1(C)n1c3ccccc3c3c4c(c5c6ccccc6n2c5c31)C(=O)NC4`, -13.9% (active); with `ClCCN(CCCl)c1ccc(OCc2ccccc2)cc1`, 90.5%. As to `N#CC1(C#N)C(c2ccc(N(CCCl)CCCl)cc2)OC23CCCCC2C1(C#N)C(=N)O3` (stereo not drawn), the growth is 100%. With `COC(=O)[C@@H](C)C[C@H](Cc1ccccc1)NC(=O)c1nc([C@@H](C[C@H](C(C)C)N(C)C(=O)[C@@H](NC(=O)[C@H]2CC(=O)CCN2C)C(C)C)OC(C)=O)sc1C(C)C` the figure was 6.01% (active); with `Nc1ccc2c(c1)oc1ccccc12`, 106%; with `CNC(=O)Oc1ccc(C(C)(C)C)cc1OC(=O)NC`, 99.8%.

In the case of `COc1cc2c(cc1OCCCCn1c(-c3cccs3)nc3ccccc31)N=C[C@@H]1CCCN1C2=O`, the growth is 0.0109% (active). Turning to `CC[C@H](C)[C@H](NC(=O)C12C3C4C1C1C2C3C41NC)C(=O)N(C)[C@H](C[C@@H](OC(C)=O)c1nc(C(=O)N[C@@H](Cc2ccccc2)C[C@H](C)C(=O)OC)cs1)C(C)C` (stereo partly drawn), the growth was 15%. As to `COc1ccc(N(CC(=O)NCCC[Te]c2ccccc2)C(=O)CCSC2=C(C)C(=O)c3ccccc3C2=O)cc1`, the growth was -17.3% (active). As to `NC(=Nc1ccccc1)N[N+](=O)[O-]`, the growth was 106%. Regarding `C[S+]1C=Cc2ccccc2C1c1ccc(Cl)cc1` (stereo not drawn), the growth was 1.91% (active). For `CC(C)[C@]12O[C@H]1[C@@H]1O[C@]13[C@]1(O[C@H]1C[C@H]1c4c(C(=O)c5ccccc5)oc(OC(=O)c5ccccc5)c4CC[C@@]13C)[C@@H]2O`, the growth is -15.7% (active).

Consider `CN(C)CC(C(=O)Cc1ccccc1)c1ccccc1` (stereo not drawn), for which the growth was -1.54% (active). As to `O=C1C=C2C(=CCOC2O)O1` (stereo not drawn), the growth is 20.5%.

For `Clc1ccc(N2COOC3(OOC2)C2CC4CC(C2)CC3C4)cc1`, the growth is 36%. As to `Nc1ccc2c(c1)Cc1cc(Br)ccc1-2`, the growth is 105%. Consider `O=c1[nH]c2ccc([N+](=O)[O-])cc2c(=O)o1`, for which the growth is 106%. As for `CN1CC(CNC(=O)OCc2ccccc2)CC2c3cccc4c3c(cn4C)CC21` (stereo not drawn), the growth is 38.1%. Take `NC(=O)c1c(Br)n(C2OC(CO)C(O)C2O)c2ncnc(N)c12` (stereo not drawn): the growth was -8.13% (active). `Cc1cc(N(CCCl)CCCl)ccc1/C=N\NC(=O)c1ccncc1`: the growth is 95.6%. For the compound `COC(=O)CCC1=C(C)c2cc3[n-]c(cc4nc(cc5[n-]c(cc1n2)c(CCC(=O)OC)c5C)C=C4C)cc3C.[Cd+2]`, the growth was 13.3%. Turning to `CCCC(C)C1(CC)C(=O)NC(=O)N(C)C1=O` (stereo not drawn), the growth was 110%. With `CC(=O)c1ccc(C(=O)NCC2CCC3(CC2)OOC2(CCCCC2)OO3)cc1` the figure was 69.7%.
